# Results published in PubChem BioAssay (NCATS).
# Several values for one entry are separate records, joined by “and”; a condition that tells them apart may be missing. Identical values can stand only once. Results filed as inconclusive are left out. Where a call stands in place of a potency, no number is given. Activity calls are given as the source filed them. Unless noted, calls come from the whole dose curve; as a rule, active = well fitted curve in the direction sought with a large enough effect; inconclusive = small, poorly fitted or top-dose-only effect, or another doubt; inactive = no such curve, though single readings can be large; an effect the other way counts as inactive or inconclusive.
# Assays:
# [1] = Cellular Toxicity (caspase-3) Mesangial (AID 660);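 note: combined caspase 3 and 7 activity read by Caspase-Glo luminescence; cells exposed to compound for 16 h before the caspase read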
# How it was run: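 Concentration-response qHTS: compound-induced rise in caspase 3/7 luminescence in human mesangial cells after 16 h, normalized to DMSO and 100 uM tamoxifen controls.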
# [2] = Cell Viability - LYMP2-017 (AID 972);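 note: cells exposed to compound for 24 hours at 37 °C; nearly all actives have a fitted effect of over 55% in size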
# How it was run: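 Steps: plate 2500 lymphoblastoid cells per well; incubate 5 hr at 37 C; add compound across a concentration series and incubate 24 hr at 37 C; add CellTiter-Glo and read luminescence after 30 min at room temperature; fit Hill curves for AC50.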
# [3] = biological target: Estrogen receptor (Homo sapiens) (UniProt P03372); test: qHTS assay for small molecule agonists of estrogen receptor alpha signaling (AID 588514; calls by dose curve; note: nearly all actives have a fitted effect of over 70% in size)
# How it was run: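 Reporter-gene assay. […] controls beta-lactamase in HEK 293 GripTite cells; after 18 hrs with compound, CCF4 substrate is added for 2 hrs and fluorescence is read.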
# [4] = biological target: Glucocorticoid receptor (Homo sapiens) (UniProt P04150); test: qHTS assay for small molecule agonists of glucocorticoid receptor signaling (AID 588532; active = well fitted curve in the direction sought with a large enough effect in the signal ratio, with a control signal flat; the % refers to the signal ratio); conditions: HeLa MMTV-bla, beta-lactamase ratio, agonist, 18 h; stronger effect = higher value; percent of dexamethasone control, DMSO zero
# How it was run: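 Stimulation of a glucocorticoid response element-driven beta-lactamase gene was measured in HeLa cells. Responses were scaled between DMSO basal and 0.1 uM dexamethasone, then fitted for half-maximal stimulation.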
# [5] = biological target: Glucocorticoid receptor (Homo sapiens) (UniProt P04150); test: qHTS assay for small molecule antagonists of glucocorticoid receptor signaling (AID 588533; active = well fitted inhibition curve with a large enough effect in the signal ratio, with a control signal flat, not every such curve was filed as active; the % refers to the signal ratio;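 note: cells stimulated with 2 nM dexamethasone as agonist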)
# How it was run: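 Antagonist-mode qHTS: compound titrations added to GRE-bla HeLa cells, then dexamethasone 2 nM final; 18 h, 37 C. CCF4 FRET fluorescence normalized to dexamethasone and DMSO; IC50 from Hill fit.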
# [6] = biological target: Peroxisome proliferator-activated receptor delta (Homo sapiens) (UniProt Q03181); test: qHTS assay for small molecule agonists of peroxisome proliferator-activated receptor delta signaling (AID 588534; calls by dose curve)
# How it was run: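 Reporter cells were plated and held 5 hrs at 37 C before compounds were added. After 18 hrs at 37 C, CCF4 dye was loaded for 2 hrs at RT and fluorescence measured.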
# [7] = qHTS assay for small molecule antagonists of peroxisome proliferator-activated receptor delta signaling (AID 588535; active = well fitted inhibition curve with a large enough effect in the signal ratio, with a control signal flat, not every such curve was filed as active; the % refers to the signal ratio;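 for max response: cells co-treated with a PPAR-delta agonist as stimulator during compound exposure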); conditions: HEK293T PPARd-UAS-bla, beta-lactamase FRET ratio, 18 h; 460 nm channel
# How it was run: (§1)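 GeneBLAzer PPAR-delta-UAS-bla HEK293T cells in medium with 2% charcoal/dextran FBS were preincubated 5 hrs at 37 C, then given compounds, incubated 18 hrs at 37 C, and read by CCF4 beta-lactamase fluorescence; IC50 from Hill fits.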
# [8] = biological target: Peroxisome proliferator-activated receptor delta (Homo sapiens) (UniProt Q03181); test: as above
# How it was run: as §1
# [9] = biological target: Vitamin D3 receptor (Homo sapiens) (UniProt P11473); test: qHTS assay for small molecule agonists of vitamin D receptor signaling (AID 588543; calls by dose curve)
# How it was run: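 Reporter cells (HEK293T, VDR-UAS-bla) were seeded in medium with 2% charcoal-stripped serum and incubated 5 h, then compounds in concentration series were added for 16 h at 37 °C. Stimulation was scaled between DMSO basal and 50 nM 1α,25-dihydroxyvitamin D3.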
# [10] = qHTS assay for small molecule agonists of the antioxidant response element (ARE) signaling pathway (AID 651741; active = well fitted activation curve with a large enough effect in the signal ratio; the % refers to the signal ratio)
# How it was run: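 ARE-bla HepG2 cells (beta-lactamase reporter under ARE control) were plated at 2,000 cells/well, preincubated 5 h at 37 C/5% CO2, then treated with DMSO-dissolved compounds for 16 h at 37 C; LiveBLAzer B/G FRET substrate added, fluorescence read after 2 h at room temperature.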
# [11] = qHTS assay for small molecule activators of the nuclear factor-kappa B (NF-kB) signaling pathway (AID 651749; active = well fitted activation curve with a large enough effect in the signal ratio; the % refers to the signal ratio); conditions: NF-kB-bla ME-180 cells, beta-lactamase FRET ratio, 16 h; stronger effect = higher value
# How it was run: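 ME-180 cells stably carrying a beta-lactamase reporter under an NF-kB response element were exposed to compound or DMSO vehicle for 16 hr at 37C, 5% CO2. Pathway activation was read by FRET, since reporter expression disrupts FRET.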
# [12] = qHTS assay for small molecule antagonists of the retinoid-related orphan receptor gamma (ROR-gamma) signaling pathway - cell viability counter screen (AID 720652; active = well fitted curve in the direction sought with a large enough effect in the repeat runs; an effect the other way counts as inactive or inconclusive;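 note: CHO reporter cells with doxycycline-induced ROR-gamma expression; compound exposure lasted 16 hr before ATP read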)
# How it was run: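 Cytotoxicity is quantified via intracellular ATP (CellTiter-Glo luminescence) in doxycycline-induced CHO ROR response element-luciferase reporter cells treated with compound for 16 hr at 37 C, 5% CO2.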
# [13] = Cell Viability - LYMP2-004 (AID 966); note: nearly all actives have a fitted effect of over 65% in size
# How it was run: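 Acute toxicity is scored as a concentration-dependent drop in intracellular ATP, quantified by luciferase luminescence, in human lymphoblastoid cells exposed to compound for 24 hr. AC50 derives from Hill-equation modelling.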
# [14] = biological target: Estrogen receptor (Homo sapiens) (UniProt P03372); test: qHTS assay for small molecule antagonists of estrogen receptor alpha signaling (AID 588513; active = well fitted curve in the direction sought with a large enough effect in the signal ratio, with a control signal flat, not every such curve was filed as active; the % refers to the signal ratio)
# How it was run: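 Fluorescence from CCF4 substrate after 2 h at room temperature gave reporter activity; cells had been exposed to compound and 0.5nM 17-beta-estradiol for 18 h at 37 C. Hill-equation fitting yielded IC50 and maximal response.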
# [15] = biological target: Peroxisome proliferator-activated receptor gamma (Homo sapiens) (UniProt P37231); test: qHTS assay for small molecule agonists of peroxisome proliferator-activated receptor gamma signaling (AID 588536; active = well fitted curve in the direction sought with a large enough effect in the signal ratio, with a control signal flat, not every such curve was filed as active; the % refers to the signal ratio)
# How it was run: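 GeneBLAzer PPAR-gamma-UAS-bla HEK293 cells in 1% charcoal/dextran-treated FBS medium were treated 16 h at 37 C with compounds. Beta-lactamase activity was read by CCF4 ratio (460/530 nm). Response was normalized to 2 uM rosiglitazone (100%) and DMSO, then Hill-fitted for EC50 and efficacy.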
# [16] = biological target: Peroxisome proliferator-activated receptor gamma (Homo sapiens) (UniProt P37231); test: qHTS assay for small molecule antagonists of peroxisome proliferator-activated receptor gamma signaling (AID 588537; active = well fitted inhibition curve with a large enough effect in the signal ratio, with a control signal flat, not every such curve was filed as active; the % refers to the signal ratio;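 note: reporter cells co-stimulated with 50 nM rosiglitazone agonist during compound treatment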)
# How it was run: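 PPAR-gamma-UAS-bla HEK293 cells (3000/well, 1% charcoal/dextran-stripped FBS) were preincubated 6-6.5 h at 37 C, given titrated compounds, then stimulated with 50 nM rosiglitazone for 16 h. Beta-lactamase activity was read with CCF4 dye; IC50 came from Hill fits.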
# [17] = biological target: Vitamin D3 receptor (Homo sapiens) (UniProt P11473); test: qHTS assay for small molecule antagonists of vitamin D receptor signaling (AID 588541; calls by dose curve;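 note: receptor activated by calcitriol during compound treatment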)
# How it was run: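 VDR-UAS-bla HEK293T cells (2000/well, 2% charcoal-stripped FBS) were treated with titrated compounds plus 1-alpha,25-dihydroxyvitamin D3 (50 nM or 3 nM final) for 16 h at 37 C. CCF4 beta-lactamase fluorescence was read; Hill fits gave IC50.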
# [18] = qHTS assay for small molecule agonists of the antioxidant response element (ARE) signaling pathway measured by Nrf2-dependant transcriptional activity (AID 720636; active = well fitted curve in the direction sought with a large enough effect in the repeat runs; an effect the other way counts as inactive or inconclusive;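 note: HepG2 cells with an ARE-driven luciferase reporter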)
# How it was run: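 HepG2 ARE-luc reporter line, 1% dialyzed FBS; 6 hr attachment at 37 C, compound pinned in, 16 hr at 37 C/5% CO2; ONE-Glo, 30 min RT, luminescence read.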
# [19] = biological target: Thyroid hormone receptor beta (Homo sapiens) (UniProt P10828); test: qHTS assay for small molecule antagonists of thyroid hormone receptor beta signaling (AID 588547; active = well fitted inhibition curve with a large enough effect in the signal ratio, with a control signal flat, not every such curve was filed as active; the % refers to the signal ratio;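 note: cells stimulated with 0.4 nM T3 agonist during compound exposure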); conditions: TR-UAS-bla HEK293, beta-lactamase ratio, antagonist mode, 18 h
# How it was run: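 TR-UAS-bla GripTite HEK293 cells in 2% charcoal/dextran FBS medium were preincubated 4 h at 37 C, given compound (0.59 nM to 92 uM) plus 0.4 nM T3 (final) for 18 h, then CCF4 for 2 h at RT; Hill fit gave IC50.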
# [20] = Cell Viability - NIH 3T3 (AID 541); conditions: NIH 3T3 cell viability, qHTS; activity change, negative = cytotoxicity: at 92.2 µM (top of the series);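 note: cells exposed to compound for 40 hours; nearly all actives have a fitted effect of over 25% in size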
# How it was run: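 AC50 values reflect concentration-dependent loss of intracellular ATP in NIH 3T3 cells after 40 hr treatment in complete culture medium, quantified by luciferase-based luminescence.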
# Sequence of Peroxisome proliferator-activated receptor delta (Homo sapiens) (Q03181 whole entry, looked up): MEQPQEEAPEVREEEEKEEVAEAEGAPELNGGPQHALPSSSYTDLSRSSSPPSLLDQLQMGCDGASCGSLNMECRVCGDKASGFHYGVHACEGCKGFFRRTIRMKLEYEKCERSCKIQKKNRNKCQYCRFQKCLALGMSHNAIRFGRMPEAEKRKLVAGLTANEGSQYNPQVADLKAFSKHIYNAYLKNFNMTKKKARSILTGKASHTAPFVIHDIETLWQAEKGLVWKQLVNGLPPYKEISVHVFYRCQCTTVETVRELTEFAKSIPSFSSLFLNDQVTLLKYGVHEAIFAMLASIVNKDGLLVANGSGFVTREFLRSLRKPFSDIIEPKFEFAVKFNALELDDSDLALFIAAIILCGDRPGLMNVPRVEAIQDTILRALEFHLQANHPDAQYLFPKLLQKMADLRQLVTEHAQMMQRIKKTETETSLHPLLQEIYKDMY
# Sequence of Vitamin D3 receptor (Homo sapiens) (P11473 whole entry, looked up): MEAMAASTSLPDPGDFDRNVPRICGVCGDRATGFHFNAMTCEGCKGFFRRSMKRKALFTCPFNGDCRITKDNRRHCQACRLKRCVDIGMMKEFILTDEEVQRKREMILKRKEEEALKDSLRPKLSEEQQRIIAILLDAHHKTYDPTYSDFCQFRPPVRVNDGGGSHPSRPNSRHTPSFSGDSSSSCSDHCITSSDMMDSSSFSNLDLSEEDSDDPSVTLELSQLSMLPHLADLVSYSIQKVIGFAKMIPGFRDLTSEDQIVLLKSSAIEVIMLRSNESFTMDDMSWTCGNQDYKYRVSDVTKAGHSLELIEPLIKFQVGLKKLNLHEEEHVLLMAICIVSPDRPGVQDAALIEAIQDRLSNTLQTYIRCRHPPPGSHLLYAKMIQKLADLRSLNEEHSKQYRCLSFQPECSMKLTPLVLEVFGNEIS
# Sequence of Thyroid hormone receptor beta (Homo sapiens) (P10828 whole entry, looked up): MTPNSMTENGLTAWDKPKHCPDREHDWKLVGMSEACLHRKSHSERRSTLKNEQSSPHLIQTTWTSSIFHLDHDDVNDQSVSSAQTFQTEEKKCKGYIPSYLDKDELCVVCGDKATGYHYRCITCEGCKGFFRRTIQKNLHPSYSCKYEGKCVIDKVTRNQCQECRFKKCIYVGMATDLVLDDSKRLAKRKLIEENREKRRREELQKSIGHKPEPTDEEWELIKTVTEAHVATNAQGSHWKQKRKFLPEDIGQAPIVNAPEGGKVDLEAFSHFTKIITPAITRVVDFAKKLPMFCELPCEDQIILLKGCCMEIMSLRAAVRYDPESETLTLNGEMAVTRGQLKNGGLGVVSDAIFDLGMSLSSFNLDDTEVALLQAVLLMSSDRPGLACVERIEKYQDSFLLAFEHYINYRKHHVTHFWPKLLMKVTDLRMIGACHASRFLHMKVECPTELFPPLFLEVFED
# Sequence of Estrogen receptor (Homo sapiens) (P03372 whole entry, looked up): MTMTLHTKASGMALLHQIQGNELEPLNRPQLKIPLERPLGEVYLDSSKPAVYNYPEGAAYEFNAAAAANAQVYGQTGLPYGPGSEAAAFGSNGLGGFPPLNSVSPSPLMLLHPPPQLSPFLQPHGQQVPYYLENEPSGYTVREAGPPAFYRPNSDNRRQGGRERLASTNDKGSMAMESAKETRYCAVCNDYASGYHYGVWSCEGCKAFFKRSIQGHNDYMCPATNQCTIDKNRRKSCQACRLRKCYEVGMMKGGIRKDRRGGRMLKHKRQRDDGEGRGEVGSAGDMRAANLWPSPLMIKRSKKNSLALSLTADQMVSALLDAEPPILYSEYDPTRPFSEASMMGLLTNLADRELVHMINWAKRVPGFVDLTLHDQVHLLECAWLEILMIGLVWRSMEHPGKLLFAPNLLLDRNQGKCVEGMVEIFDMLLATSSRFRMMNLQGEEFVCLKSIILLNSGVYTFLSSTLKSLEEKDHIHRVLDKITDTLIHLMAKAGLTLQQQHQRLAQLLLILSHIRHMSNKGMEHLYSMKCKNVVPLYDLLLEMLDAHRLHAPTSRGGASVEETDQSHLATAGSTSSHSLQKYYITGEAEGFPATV
# Sequence of Peroxisome proliferator-activated receptor gamma (Homo sapiens) (P37231 whole entry, looked up): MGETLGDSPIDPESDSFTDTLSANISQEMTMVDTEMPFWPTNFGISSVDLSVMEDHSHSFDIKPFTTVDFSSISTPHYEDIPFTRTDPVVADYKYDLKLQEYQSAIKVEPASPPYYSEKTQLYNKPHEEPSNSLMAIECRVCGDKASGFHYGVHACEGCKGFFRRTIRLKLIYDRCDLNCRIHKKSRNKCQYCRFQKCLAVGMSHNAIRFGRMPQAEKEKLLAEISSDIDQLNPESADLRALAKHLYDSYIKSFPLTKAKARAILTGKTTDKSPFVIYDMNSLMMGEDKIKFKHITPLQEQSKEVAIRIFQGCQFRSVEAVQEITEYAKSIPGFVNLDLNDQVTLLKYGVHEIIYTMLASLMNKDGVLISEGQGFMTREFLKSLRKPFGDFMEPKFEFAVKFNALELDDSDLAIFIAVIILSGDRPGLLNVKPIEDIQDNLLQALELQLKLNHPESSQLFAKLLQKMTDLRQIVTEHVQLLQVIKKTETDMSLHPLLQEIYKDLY
# Sequence of Glucocorticoid receptor (Homo sapiens) (P04150 whole entry, looked up): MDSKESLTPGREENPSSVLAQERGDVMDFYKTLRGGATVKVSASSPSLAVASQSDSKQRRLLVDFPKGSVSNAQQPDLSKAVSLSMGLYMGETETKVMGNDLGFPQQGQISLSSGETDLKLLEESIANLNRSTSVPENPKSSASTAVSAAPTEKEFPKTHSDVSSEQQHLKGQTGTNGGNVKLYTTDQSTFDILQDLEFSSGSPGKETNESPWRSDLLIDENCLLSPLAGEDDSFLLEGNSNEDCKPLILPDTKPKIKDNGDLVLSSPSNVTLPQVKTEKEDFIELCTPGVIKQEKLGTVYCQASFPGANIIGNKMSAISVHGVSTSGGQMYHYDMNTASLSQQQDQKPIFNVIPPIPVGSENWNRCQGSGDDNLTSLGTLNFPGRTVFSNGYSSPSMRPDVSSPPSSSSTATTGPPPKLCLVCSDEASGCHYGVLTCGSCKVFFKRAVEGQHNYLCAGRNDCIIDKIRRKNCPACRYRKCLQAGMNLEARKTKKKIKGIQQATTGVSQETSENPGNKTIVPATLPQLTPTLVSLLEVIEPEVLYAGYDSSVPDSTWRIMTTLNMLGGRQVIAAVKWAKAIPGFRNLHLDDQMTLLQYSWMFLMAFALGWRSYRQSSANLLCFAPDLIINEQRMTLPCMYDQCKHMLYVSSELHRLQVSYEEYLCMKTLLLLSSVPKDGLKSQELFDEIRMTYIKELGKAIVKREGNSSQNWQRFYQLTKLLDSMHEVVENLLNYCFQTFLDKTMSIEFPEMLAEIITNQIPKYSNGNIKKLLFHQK
SMILES,outcome [1],Potency [2],Potency [3],activation [4],outcome [5],outcome [6],max response [7],outcome [8],outcome [9],Potency [10],activation [11],Potency [12],Potency [13],Potency [14],outcome [15],Potency [16],outcome [17],Potency [18],activity change % (negative = inhibition) [19],Potency [20]
CCBr,inactive,inactive,inactive,4.52% (inactive),inactive,inactive,13.3%,inactive,inactive,inactive,-0.926% (inactive),inactive,,,,,,,,
O=[N+]([O-])c1cc(Cl)c(Cl)cc1Cl,,inactive,inactive,-2.16% (inactive),inactive,inactive,5.75%,inactive,,,,inactive,inactive,inactive,inactive,inactive,inactive,inactive,,
c1ccc(OCC2CO2)cc1 (centres undefined),inactive,,,-7.97% (inactive),inactive,,,,inactive,inactive,0.652% (inactive),inactive,inactive,,inactive,,inactive,inactive,6.77% (inactive),
COC(=O)Nc1cccc(OC(=O)Nc2cccc(C)c2)c1,inactive,,,-3.09% (inactive),inactive,inactive,,,,,-1.26% (inactive),inactive,inactive,,inactive,,,,-5.68% (inactive),inactive
CCCCC#N,inactive,inactive,inactive,,,inactive,-3.23%,inactive,,inactive,,inactive,inactive,inactive,,,,,-12.9% (inactive),
CC(C)(C)c1ccccc1O,inactive,inactive,,2.08% (inactive) and 7.02% (inactive),inactive,inactive,11% and 14.4%,inactive,,inactive,-0.0104% (inactive) and -1.11% (inactive),inactive,inactive,,inactive,inactive,inactive,inactive,3.5% (inactive) and 10.7% (inactive),inactive
ClCCBr,inactive,inactive,inactive,,,,-34.3%,inactive,,,,,inactive,inactive,,inactive,,inactive,0.0673% (inactive),inactive
ClP(Cl)(Cl)(Cl)Cl,inactive,inactive,inactive,-4.5% (inactive),inactive,inactive,,,inactive,inactive,,,inactive,inactive,inactive,,,inactive,-5.32% (inactive),inactive
C=CCc1cc(OC)c2c(c1)OCO2,inactive,inactive,,-4.93% (inactive),inactive,inactive,,,inactive,,-0.352% (inactive),inactive,inactive,,inactive,,,inactive,4.98% (inactive),inactive
CN=C=O,,inactive,,,,inactive,61.5%,inactive,,inactive,,inactive,inactive,,,,,inactive,-7.41% (inactive),inactive
